Measured values taken from PubChem BioAssay (EPA / NIEHS).
Where “and” joins values, the source holds several entries; their conditions need not be identical. Equal values may be shown once. Results filed as inconclusive are left out. A structure can be active in one record and inactive in another. Calls of active or inactive are those of the source. How the source made its calls, unless noted: active means hit-call score of the fitted dose curve at least 0.9, where 1 is the maximum; inactive means score below 0.9.

Experiments:
[1] = ACEA_ER_80hr: ACEA Biosciences xCELLigence Real-Time Cell Analysis on Estrogen Receptor Agonism for Proliferation (AID 2282667; active means hit-call score of the fitted dose curve at least 0.9, where 1 is the maximum); conditions: T47D proliferation, impedance (xCELLigence), 80 h
Method in brief: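 Impedance readout (RT-CES) of T47D proliferation at 80 h post-dose; gain of signal vs DMSO baseline. Compounds: 8 conc, 1:4 serial, top 100 uM final, ≤0.5% DMSO; biological duplicate.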

[2] = APR_HepG2_CellCycleArrest_24hr: Apredica 24-hour HepG2 Assay for Cell Cycle Arrest (AID 2282905); conditions: imaging, actives raise or lower the signal;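 further: cell cycle arrest scored as ratio of 2N to 4N nuclear DNA content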
Method in brief: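 Compounds (0.39 to 200 uM, final DMSO 0.5% v/v) are applied to HepG2 cells for 24 hours; cells are then fixed, permeabilized and nuclei labeled with Hoechst 33342. Automated imaging measures DNA content, and activity is fitted in both directions against DMSO.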

[3] = APR_HepG2_NuclearSize_24hr: Apredica 24-hour HepG2 Assay for Nuclear Size (AID 2282907); conditions: high-content imaging, actives raise or lower the signal
Method in brief: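 Nuclear size is measured by fluorescence high-content imaging of Hoechst-labelled HepG2 nuclei after 24 hr of treatment (0.39–200 uM, 0.5% DMSO). Cells are fixed in 3.7% formaldehyde before staining, and DMSO serves as the baseline for bidirectional curve fitting.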

[4] = APR_HepG2_CellLoss_24hr: Apredica 24-hour HepG2 Assay for Cell Loss (AID 2282908); conditions: high-content imaging;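 on AC50: fit in both directions so a hit may be cell loss or gain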
Method in brief: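 Nuclear count serves as the viability measure: treated cells are fixed, permeabilized and labelled with Hoechst 33342, and six images per well are analysed to identify valid nuclei. Doses span 0.39–200 uM, and activity in either direction is scored against DMSO.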

[5] = APR_HepG2_MicrotubuleCSK_24hr: Apredica 24-hour HepG2 Assay for Microtubule CSK Stabilty (AID 2282909); conditions: HepG2 microtubule cytoskeleton imaging, actives raise or lower the signal
Method in brief: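 Compounds were applied to HepG2 cells for 24 hours across 0.39–200 uM in duplicate, with final DMSO at 0.5% v/v. Fixed, permeabilized cells were labeled for alpha-tubulin and nuclei, and tubulin fluorescence was quantified by imaging, fitted bidirectionally against DMSO.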

[6] = APR_HepG2_MitoticArrest_24hr: Apredica 24-hour HepG2 Assay for Mitotic Arrest (AID 2282910); conditions: high-content imaging, actives raise or lower the signal
Method in brief: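 HepG2, 24 hr dosing, 0.39–200 uM, 0.5% DMSO final. Formaldehyde-fixed, Triton-permeabilised, anti-phospho-histone H3 plus Hoechst. ArrayScan imaging at 20x; bidirectional fit vs DMSO baseline.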

[7] = APR_HepG2_MitoMembPot_24hr: Apredica 24-hour HepG2 Assay for Mitochondrial Membrane Potential (AID 2282911); conditions: imaging, actives raise or lower the signal
Method in brief: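 HepG2, 24 hr dosing, 10 concentrations 0.39–200 uM, 0.5% DMSO final. Live-cell MitoTracker Red CMXRos 250 nM 30 min, then 3.7% formaldehyde fix. HCS fluorescence imaging, 20x; bidirectional fit vs DMSO baseline.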

[8] = APR_HepG2_MitoMass_24hr: Apredica 24-hour HepG2 Assay for Mitochondrial Mass (AID 2282912); conditions: high-content imaging, actives raise or lower the signal
Method in brief: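 After 24 hr of treatment at 0.39 to 200 uM, HepG2 cells take up 250 nM MitoTracker Red CMXRos for 30 min and are then fixed with 3.7% formaldehyde. Per-well images are quantified, and any change in either direction is scored against solvent.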

[9] = APR_HepG2_p53Act_24hr: Apredica 24-hour HepG2 Assay for p53 Activation (AID 2282913); conditions: high-content imaging, actives raise or lower the signal;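 further: p53 protein immunofluorescence averaged per cell in HepG2 with Hoechst nuclei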
Method in brief: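 Read-out: Cy5 immunofluorescence for p53 in fixed, permeabilized HepG2, imaged by HCS with Hoechst-defined nuclei. Dosing was 24 hr at 0.39–200 uM in 0.5% DMSO. Curves were fitted bidirectionally relative to DMSO.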

[10] = APR_HepG2_CellCycleArrest_72hr: Apredica 72-hour HepG2 Assay for Cell Cycle Arrest (AID 2282914); conditions: high-content imaging, actives raise or lower the signal
Method in brief: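 HepG2, 72 hr exposure, 10-point 0.39–200 uM, duplicate, 0.5% DMSO final. Fix 3.7% formaldehyde 30 min RT, Triton X-100 0.5%, Hoechst 33342 2 ug/mL. ArrayScan 20x, six fields/well; DNA content per nucleus; bidirectional fit vs DMSO.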

[11] = APR_HepG2_CellLoss_72hr: Apredica 72-hour HepG2 Assay for Cell Loss (AID 2282915); conditions: high-content imaging
Method in brief: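 HepG2 cells exposed 72 h to compound at 0.39–200 uM (10 concentrations, duplicate) in 0.5% DMSO. Fixed with 3.7% formaldehyde and Hoechst 33342-stained. Imaged at 20x; nuclear count gives cell number, fitted bidirectionally versus DMSO.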

[12] = APR_HepG2_P-H2AX_72hr: Apredica 72-hour HepG2 Assay for H2AX Phosphorylation (AID 2282916); conditions: imaging, actives raise or lower the signal;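 further: phospho-histone H2A.x immunostain intensity per cell marking DNA damage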
Method in brief: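 Human hepatoma HepG2 cells are dosed across ten concentrations (0.39 to 200 uM, 0.5% v/v DMSO) and incubated 72 hr. Phospho-histone H2A.x is then detected by antibody staining alongside c-Jun and Hoechst, and quantified by automated fluorescence imaging.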

[13] = APR_HepG2_MitoMembPot_72hr: Apredica 72-hour HepG2 Assay for Mitochondrial Membrane Potential (AID 2282917); conditions: imaging, actives raise or lower the signal
Method in brief: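 HepG2 cells dosed 72 hr with compound at 0.39–200 uM in duplicate, 0.5% v/v DMSO final. Mitochondria stained with 250 nM MitoTracker Red CMXRos for 30 min before formaldehyde fixation, imaged by high-content fluorescence; bidirectional fit versus DMSO.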

[14] = APR_HepG2_MitoticArrest_72hr: Apredica 72-hour HepG2 Assay for Mitotic Arrest (AID 2282918); conditions: high-content imaging, actives raise or lower the signal
Method in brief: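 HepG2, 72 hr exposure, 0.39–200 uM in duplicate, 0.5% v/v DMSO final. Formaldehyde-fixed, Triton-permeabilized, anti-phospho-histone H3/FITC plus Hoechst. ArrayScan imaging at 20x; curves fit bidirectionally against DMSO baseline.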

[15] = APR_HepG2_MicrotubuleCSK_72hr: Apredica 72-hour HepG2 Assay for Microtubule CSK Stabilty (AID 2282919); conditions: HepG2 microtubule cytoskeleton, high-content imaging, actives raise or lower the signal
Method in brief: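 HepG2, 72 hr cmpd exposure, 0.39–200 uM (10 pts, duplicate), 0.5% DMSO. 3.7% formaldehyde fix, 0.5% Triton perm, anti-alpha-tubulin/Cy5 plus Hoechst. HCS fluorescence intensity; bidirectional fit vs DMSO baseline; taxol as positive control.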

[16] = APR_HepG2_P-H2AX_24hr: Apredica 24-hour HepG2 Assay for H2AX Phosphorylation (AID 2282920); conditions: high-content imaging, actives raise or lower the signal
Method in brief: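 HCS fluorescence imaging of phospho-H2A.x immunostain (with Hoechst 33342 nuclear counterstain) in HepG2 after 24 hr compound exposure; 10 concentrations, 0.39–200 uM, duplicate wells, 0.5% v/v DMSO. Gain or loss of signal fitted relative to DMSO baseline.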

[17] = APR_HepG2_StressKinase_24hr: Apredica 24-hour HepG2 Assay for Stress Kinase (AID 2282922); conditions: HepG2 stress kinase (phospho-c-Jun) imaging, actives raise or lower the signal
Method in brief: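 Read-out: phospho-c-Jun immunofluorescence (Cy3 secondary) quantified by high-content imaging at 20x, nuclei defined by Hoechst 33342. Human HepG2 liver cells dosed 24 hr, 0.39–200 uM, DMSO 0.5% v/v; gain or loss of signal fitted relative to DMSO.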

[18] = APR_HepG2_MitoMass_72hr: Apredica 72-hour HepG2 Assay for Mitochondrial Mass (AID 2282924); conditions: high-content imaging, actives raise or lower the signal;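 further: MitoTracker Red CMXRos stain intensity per cell imaged as mitochondrial mass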
Method in brief: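 Read-out: MitoTracker Red fluorescence intensity from automated imaging (20x, six fields per well) in human HepG2 liver cells. Dosing ran 72 hr, 0.39–200 uM, 0.5% DMSO; bidirectional curve fitting versus DMSO baseline.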

[19] = APR_HepG2_StressKinase_72hr: Apredica 72-hour HepG2 Assay for Stress Kinase (AID 2282921); conditions: HepG2 stress kinase (phospho-c-Jun) imaging, actives raise or lower the signal
Method in brief: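 After a 72 h compound treatment spanning 0.39 to 200 uM, formaldehyde-fixed cells are labelled for phosphorylated c-Jun and nuclei, imaged by automated fluorescence microscopy, and activity is fitted in both directions relative to DMSO controls.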

[20] = APR_HepG2_p53Act_72hr: Apredica 72-hour HepG2 Assay for p53 Activation (AID 2282923); conditions: high-content imaging, actives raise or lower the signal;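 further: average cellular p53 protein immunofluorescence intensity in HepG2 cells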
Method in brief: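 Imaging-based endpoint: after 72 hr compound exposure (up to 200 uM, 0.5% DMSO), fixed and permeabilized monolayers were labelled with anti-p53 antibody and imaged; signal change in either direction was fitted relative to DMSO controls.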

Measured: AC50

Cc1cc(C)c(O)c(C)c1
not listed: [19] | [20]
inactive: all other assays above

O=C(/C=C/c1ccc(O)cc1)CC(=O)/C=C/c1ccc(O)cc1
active: [3] 68.6 µM | [6] 24.6 µM | [12] 32.1 µM | [17] 100 µM | [18] 46.3 µM
not listed: [8] | [14] | [19] | [20]
inactive: all other assays above

NC(=O)N(O)[C@@H]1C=C[C@H](Oc2cccc(Oc3ccc(F)cc3)c2)C1
active: [4] 107 µM | [5] 93 µM | [7] 32.9 µM | [9] 105 µM | [11] 94.7 µM | [14] 85.4 µM | [16] 103 µM
not listed: [8] | [20]
inactive: all other assays above

c1ccc2cc3c(ccc4ccccc43)cc2c1
active: [1] 11.7 µM and 2.92 µM | [2] 67.6 µM | [4] 48.1 µM | [6] 65.7 µM | [7] 63 µM | [9] 103 µM | [10] 17.4 µM | [11] 9.42 µM | [13] 73.6 µM | [16] 51 µM
inactive: [1] | [5] | [12] | [15] | [19] | [17] | [18]

C[C@@H]1C[C@H]2[C@@H]3CCC4=CC(=O)C=C[C@]4(C)[C@@]3(F)[C@@H](O)C[C@]2(C)[C@@]1(O)C(=O)COP(=O)(O)O
inactive: [1] | [2] | [15] | [19] | [17]
active: [1] 685 nM | [3] 9.81 µM | [4] 15.4 µM | [5] 94 µM | [6] 1.76 µM | [7] 37.7 µM | [8] 2.64 µM | [9] 27.5 µM | [10] 94 µM | [11] 6.32 µM | [12] 1.09 µM | [13] 45.1 µM | [14] 1.12 µM | [16] 16 µM | [20] 1.45 µM | [18] 5.23 µM

CC(O)C(=O)O (stereo not drawn)
inactive: [1]

CCC(C)(C)C1CCC(O)CC1 (stereo not drawn)
active: [1] 2.38 µM and 336 nM | [4] 99.8 µM | [9] 122 µM | [11] 122 µM | [12] 112 µM | [16] 114 µM | [20] 105 µM
inactive: [1] | [2] | [5] | [6] | [7] | [10] | [13] | [15] | [17] | [18]
